Bioassay records from PubChem BioAssay.
In the library only some 11% were active in any assay of this set; here they are far more common.
Pf growth 96h: Primary qHTS for delayed death inhibitors of the malarial parasite plastid, 96 hour incubation; hit rate 6.9% among 320,000; P. falciparum luciferase reporter growth, 96 h; Potency, µM (highest dose often 28.7 µM), for the others: top-dose activity change, negative = inhibition, hits mostly inhibitors
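96 h incubation, 37 C, 5% CO2, of luciferase-reporter P. falciparum-infected RBCs (2% hematocrit, 0.05% parasitemia final) with test compounds; endpoint luminescence.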
Pf growth 48h: Primary qHTS for delayed death inhibitors of the malarial parasite plastid, 48 hour incubation. P. falciparum luciferase growth in erythrocytes, 48 h. Potency, µM (series often up to 28.7 µM), for the others: top-dose activity change, negative = inhibition, hits mostly inhibitors. hit rate 5.9% among 310,000
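A one-generation exposure of luciferase-tagged malaria parasites in RPMI 1640/Albumax erythrocyte culture, 37 C and 5% CO2. Inhibition is inferred from decreased luminescence after adding detection reagent.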
AMA1-RON2 inh: qHTS for Inhibitors of AMA1-RON; Towards Development of Antimalarial Drug Lead: Primary Screen; Plasmodium falciparum AMA1 (3D7) - RON2 peptide interaction; hit rate 0.2% among 360,000; AlphaScreen AMA1-biotinylated RON2 peptide binding; Potency, µM (titrated, usually from 58.2 µM), inactives show at the top dose activity change, negative = inhibition, hits mostly inhibitors; AID 720542, 2013;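 also: 0% = vehicle wells and -100% = peptide control; nearly all actives have a fitted effect of over 45% in size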
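AMA1 (3D7) with his tag at 25 nM final met compounds first, then biotinylated RON2 peptide at 25 nM; detection used donor plus acceptor beads, 10 µg/mL apiece, read by AlphaScreen after 30 min at room temperature.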
HCV inhibitor: qHTS Assay for Inhibitors of Hepatitis C Virus (HCV); Huh7.5.1 HCVcc-Cre infection, luciferase reporter, 44 h; Potency, µM (titrated, usually from 41.8 µM), without a hit: at the highest dose activity change, negative = inhibition, actives largely listed as inhibitors; hit rate 3.4% among 340,000; AID 651820, 2012
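Infectious HCV cell culture screen: compound-treated cells (1,000/well, pre-plated 4 h) are infected with HCVcc-Cre at roughly 0.5 moi and grown 44 h. Infection is quantified by luciferase signal after 15 min substrate incubation at room temperature.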
* hit, by the source's call; ? = inconclusive; nt = not tested or not shown; [ ] = another dose, or the depositor's remark. Calls follow the shape of the dose curve; as a rule, active = well fitted curve in the direction sought with a large enough effect; inconclusive = small, poorly fitted or top-dose-only effect, or another doubt; inactive = no such curve, though single readings can be large; an effect the other way counts as inactive or inconclusive. Unless noted, % is scaled to controls: 0 for no effect and ±100 for the full control effect; potency is read from the fitted curve at half-maximal effect.

SMILES | Pf growth 96h | Pf growth 48h | AMA1-RON2 inh | HCV inhibitor
Clc1ccc2c(NNc3ccccc3Cl)ccnc2c1 | ? | ? | ? | -1.1%
FC(F)Oc1ccc(-c2csc(NNC3=NCCCCC3)n2)cc1 | ? | ? | 19.2% | ?
CCCCN(C(=O)Cc1ccc(S(=O)(=O)N2CCOCC2)s1)c1c(N)n(CC(C)C)c(=O)[nH]c1=O | -0.5% | -29.3% | -9.1% | -0.1%
CCC(C)Nc1nc2c(c(=O)[nH]c(=O)n2C)n1CCOc1ccccc1 (stereo not given) | ? | ? | 2.0% | -5.7%
O=C(Nc1ccccc1)OC1CCCCc2cccnc21 (stereo not given) | 5.8% | 6.9% | -4.2% | 0.7%
C/C(=N\N1CCCCCC1)c1c(O)n(-c2ccc(C)cc2)c(=O)[nH]c1=O | 11.7µM* | ? | -15.8% | 7.4%
CCCCN(C(=O)CSc1nn(-c2ccc(F)cc2)c(=S)s1)c1c(N)n(CCCC)c(=O)[nH]c1=O | 13.1µM* | ? | -14.7% | ?
NC(=O)[C@H](Cc1cc2ccccc2s1)NC(=O)[C@@H]1CC2(CC(c3cccc(NC(=O)[C@@H]4CCC(=O)N4)c3)=NO2)CN1C(=O)/C=C/Sc1ccccc1 (stereo not given in full) | ? | 13.1µM* | -3.1% | -5.6%
FC(F)Oc1ccc(NC(=S)NNc2ccnc3cc(Cl)ccc23)cc1 | ? | 8.28µM* | 48.0% | 3.98µM*
NC(CCc1ccccc1)c1csc(NC(=O)Nc2cccc(C(F)(F)F)c2)n1 (stereo not given) | nt | nt | 84.5% | nt
COc1cccc2c1Oc1ncccc1N(C(=O)CCC(=O)NCc1ccccc1)C2 | -2.8% | ? | 13.0% | 17.1%
O=C(c1cc2sccc2n1Cc1ccccc1)N1CCN(c2nc3ccccc3s2)CC1 | ? | ? | -21.7% | 4.47µM*
CCOc1ccc(C2=NNC(c3cccs3)=Nc3ccc(OC)cc32)cc1 | -30.7% | 11.7µM* | ? | 8.4%
CCCCCC(CC(=O)NO)C(=O)NC(C(=O)N1CCCC1CO)C(C)C (stereo not given) | 2.94µM* | 3.29µM* | 25.5% | ?
Cc1cc(C)cc(N/C(N)=N/c2nc(C)cc(C)n2)c1 | 4.15µM* | 13.1µM* | 3.1% | -65.9%
CC(C)(C)C1CCC(C(=O)Nc2ccc(N3CCOCC3)cc2N2CCOCC2)CC1 (stereo not given) | ? | 10.4µM* | -1.3% | -3.9%
O=C(Cc1cccs1)NCCS(=O)(=O)N1CCN(c2ccccc2F)CC1 | 14.4% | -2.0% | 24.5% | 0.5%
CCCc1cc(-c2[nH]ncc2-c2ccc(C(=O)OCC)o2)c(O)cc1O | 7.1% | 6.57µM* | -4.6% | ?
CC1CC(C)CN(c2cc(N(C)CCO)c([N+](=O)[O-])c3nonc23)C1 (stereo not given) | 30.4% | -4.9% | 2.9% | 17.1%
CCOC(=O)C1CCCN(C(=O)c2cc(COc3ccc(C)nc3)on2)C1 (stereo not given) | -8.2% | 10.9% | -8.5% | 8.91µM*
NC(=O)CSc1nc(-c2ccccc2)nc2c1CCCC2 | 7.38µM* | 8.9% | 0.2% | -16.2%
COc1ccc2sc(NC(C)=O)nc2c1 | ? | 169.8% | -2.2% | -6.7%
COC(=O)CCCC1=CC2=CC(=O)C(C)(OC(=O)c3cccs3)C(=O)C2=CN1c1ccc(OC)cc1 (stereo not given) | 13.1µM* | 6.57µM* | -9.2% | 17.4%
CCc1ccc(-c2cc(C)no2)cc1S(=O)(=O)N1CCN(c2cc(C)ccc2C)CC1 | 11.5% | 13.1µM* | -6.2% | ?
Cc1ccc(S(=O)(=O)Oc2ccccc2/C=C2/SC(=O)NC2=O)cc1 | ? | -11.0% | -5.3% | 12.7%
SMILES | Pf growth 96h | Pf growth 48h | AMA1-RON2 inh | HCV inhibitor
COc1ccccc1C(=O)C1CCCN(C(=O)CN2CCCCC2=O)C1 (stereo not given) | ? | 57.3% | 3.3% | 8.7%
COc1ccc(CCC(=O)Nc2ccc(S(=O)(=O)N3CCCC3)cc2)cc1OC | ? | ? | -3.2% | ?
CC(C)CNC(=O)c1cccc(NC(=O)Cc2ccc(Cl)cc2)c1 | 0.0% | 4.2% | 21.3% | -6.3%
COc1ccc(-c2cccc(C3CC=CC4C3C(=O)N(Cc3ccccc3)C4c3ccc(OC)c(Cl)c3)c2)cc1 (stereo not given) | 9.28µM* | 11.7µM* | -0.3% | -22.6%
O=C(Cc1cccs1)N1CCCC(c2nc3c(nnn3Cc3cccc(Cl)c3)c(=O)[nH]2)C1 (stereo not given) | -7.5% | 8.28µM* | -17.2% | 4.2%
CCCCOCCCNC(=O)C[C@@H]1C[C@@]2(C(=O)OCC)CCCC=C2N(Cc2ccco2)C1=O | nt | nt | 42.8% | nt
Cc1nonc1OCCN1CCN(c2ccc([N+](=O)[O-])cc2)CC1 | ? | ? | -11.9% | ?
